PfHsp90 yeast 2: reduces growth (ATP signal) of yeast expressing P. falciparum Hsp90; S. cerevisiae expressing PfHsp90, BacTiter-Glo ATP, 48 h; yeast lacking PDR1 and PDR3 efflux regulators; inhibition, % at 9.4 µM; hit rate 0.32% among 310,000; AID 504621;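 active means every replicate shows inhibition above about 80%, whatever the replicate mean, limit read from the data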
NSD2 HMT inh: NSD2 (human) methyltransferase inhibition; inhibition, % at 12.5 µM; O96028; hit rate 0.54% among 310,000; NSD2 peptide methylation, AlphaScreen, 120 min; AID 743445; in the data active means inhibition above about 50%
SIRT5 inh: inhibitors of human sirtuin-5 desuccinylase | Q9NXA8 | Purified SirT5, succinyl-peptide AMC, trypsin-coupled fluorescence | inhibition, % at 15 µM | hit rate 1.1% among 330,000; in the data active means inhibition above about 15%
ARNT TACC3 PPI: disrupts binding between human ARNT and TACC3. inhibition, % at 9.99 µM. Q9Y6A5. AID 623870. hit rate 0.66% among 390,000. AlphaScreen His-ARNT PAS-B/GST-TACC3 binding, luminescence; TACC3 fragment carries E629A point mutation;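 active means mean inhibition of replicates at least 50% and at least half of replicates each reaching 50%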
Casp6 inh: inhibitors of human caspase-6; P55212; purified caspase-6, Z-VEID-R110 cleavage fluorescence; inhibition, % at 12.5 µM; hit rate 0.53% among 350,000; AID 686996;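 active means mean inhibition across replicates at least about 35%, with every replicate also reaching that limit, limit read from the data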
AlphaScreen art: interferes with AlphaScreen signal, flagging NSD2 false positives | shares compounds with NSD2 HMT inh | AlphaScreen artifact counterscreen, preloaded methylated H4 peptide | AC35, µM (highest dose often 10 µM) | hit rate 9.4% among 1,500; call rule not given here
Numbers stand for hits; – = inactive; · = no result shown. Rows were chosen to be rich in hits. Some 2.1% of all compounds tested hit in one or more screens of this group.

SMILES	PfHsp90 yeast 2	NSD2 HMT inh	SIRT5 inh	ARNT TACC3 PPI	Casp6 inh	AlphaScreen art
CC1(C)Cc2c(c(-c3ccco3)[nH]c(=O)c2C#N)CO1	–	58.4	·	–	·	–
CN1CCC/C1=C/C=C1\SC(=S)NC1=O	–	52.8	–	–	–	–
COc1ccc2c3c(n(C)c2c1)[C@H](CO)N(C(=O)Nc1ccc(F)cc1)CC31CN(CC2CCOCC2)C1	·	·	–	·	–	·
C[C@H](CO)N1C[C@H](C)[C@H](CN(C)C)Oc2ncc(-c3ccc(F)cc3)cc2C1=O	·	·	–	–	–	·
COCCN(C(=O)CCC(=O)Nc1ccccn1)C(C(=O)NC(C)C)c1ccc(C)cc1 (stereo unspecified)	–	59.7	–	–	·	–
Nc1c2c(=O)oc(-c3ccccc3)cc2nn1-c1ccccc1	–	126.3	·	–	·	–
S=c1nc(-c2ccccn2)c(-c2ccccn2)n[nH]1	·	–	·	·	·	·
COc1ccc(CCNC(=O)CSCC(=O)Nc2ccccc2)cc1OC	–	–	–	–	–	·
C[C@H]1CN([C@@H](C)CO)C(=O)c2cc(-c3ccccc3F)cnc2O[C@H]1CN(C)C(=O)CN(C)C	·	·	–	–	–	·
N#CC(C#N)=Cc1cccn1-c1ccc(C(=O)O)cc1	–	100	–	–	71	–
O=C1C(=O)N(CCO)C(c2ccccc2)/C1=C(\O)c1ccccc1 (stereo unspecified)	–	·	·	–	–	·
C=CCn1c(SCC(=O)N2CCN(c3ccccc3)CC2)nnc1-c1ccco1	–	84.4	–	–	–	–
COc1ccccc1NC(=O)Nc1ccc2c(c1)OC[C@@H](C)N(Cc1ccccc1Cl)C[C@@H](C)[C@H](OC)CN(C)C2=O	·	·	–	–	–	·
CC(=O)N1CC2(C1)[C@H](c1ccc(-c3cccc(F)c3)cc1)[C@@H](CO)N2CC1CCOCC1	·	·	–	·	–	·
O=C(Nc1ccc2nsnc2c1)N1CCCCCC1	–	–	·	–	·	·
Cc1cc(/C=C(/C#N)c2nc3ccccc3[nH]2)c(C)n1-c1cc(C(=O)O)cc(C(=O)O)c1	–	76.2	–	–	·	–
O=C(NC(=S)Nc1ccccc1N1CCCC1)c1ccco1	–	74	–	–	–	–
N#Cc1c(Cl)nc2c(c1C#N)CCCC2	–	61.0	–	–	–	–
O=C(O)COc1ccccc1/C=N/NC(=O)c1cc(-c2ccccc2)nc2ccccc12	–	–	–	–	–	·
CCOC(=O)c1cc(S(=O)(=O)Nc2ccc(OC)cc2OC)cn1C	–	56.2	–	–	–	–
CC(NC1=CC(=O)c2cccnc2C1=O)C(O)c1ccccc1 (stereo unspecified)	–	113.6	–	47.4	99.7	–
Oc1ccc(Cl)cc1C1=Nc2ccccc2N=C(c2ccco2)C1	–	–	–	–	–	·
C[C@H](CO)N1C[C@H](C)[C@@H](CN(C)C(=O)NC2CCCC2)Oc2ncc(Br)cc2C1=O	·	·	–	–	–	·
O=C(c1cccc(F)c1)N1CCCCN2[C@H](C1)[C@H](c1ccc(-c3cccnc3)cc1)[C@@H]2CO	·	·	–	–	–	·
Cc1cccc(/C=N/NC(=O)C(C)Nc2cccc3ccccc23)n1 (stereo unspecified)	–	103.5	·	–	·	–
SMILES	PfHsp90 yeast 2	NSD2 HMT inh	SIRT5 inh	ARNT TACC3 PPI	Casp6 inh	AlphaScreen art
Cc1ccc(NC(=O)C[n+]2ccn(C3=C([O-])c4ccccc4C3=O)c2)cc1	–	89.2	·	–	–	–
C[C@@H]1CCCCO[C@@H](CN(C)CC2CCCCC2)[C@H](C)CN([C@@H](C)CO)C(=O)c2cc(NS(=O)(=O)c3ccc(F)cc3)ccc2O1	·	·	–	–	–	·
CO[C@@H](CN(C)S(=O)(=O)c1ccc(F)cc1)[C@H](C)CN([C@@H](C)CO)S(=O)(=O)c1cccc(Cl)c1	·	·	·	–	–	·
CCOC(=O)C(C(=O)OCC)c1cc(Br)c2noc3c2c1C(=O)c1ccccc1-3	–	96.7	·	–	·	–
CCCn1c2c(c(O)c(C(=O)NCCCN(CC)CC)c1=O)CCCC2	–	58.9	·	–	·	–
Cc1ccc(N2CCOCC2)c2c1C(=O)c1ccccc1C2=O	–	57	–	–	–	4.3µM
COc1ccccc1CNC(=O)C[C@H]1C[C@@H]2c3cc(NC(=O)c4cccnc4)ccc3O[C@@H]2[C@@H](CO)O1	·	·	–	–	–	·
COc1ccc2c(c1)Cc1sc(NC(=O)c3cccnc3)nc1-2	–	52.4	–	–	–	–
COc1ccc(C(C[N+](=O)[O-])c2c(C)[nH]n(-c3ccccc3)c2=O)cc1 (stereo unspecified)	116.7	92.3	–	71.7	–	–
Cc1ccc(NC(=O)CN2C(=O)N/C(=C/c3ccccc3OCc3cccc(C(=O)O)c3)C2=O)cc1	–	–	–	–	–	·
C[n+]1cccc2c(Br)ccc([O-])c21	–	104	–	–	53	–
COc1ccc(OC)c(/C=C2\N=C(c3ccccc3)OC2=O)c1	–	–	–	–	–	·
CC1CCCCC1NC(=O)COC(=O)c1cc(=O)[nH]c2ccccc12 (stereo unspecified)	–	–	–	–	–	·
C[C@H](NC(=O)C[C@H]1C=C[C@H](NC(=O)C2CCOCC2)[C@H](CO)O1)c1ccccc1	·	·	–	–	–	·
COc1ccc(C(=O)Nn2c(SCC(=O)c3ccc(Cl)cc3)nc3ccccc3c2=O)cc1	–	116	·	–	·	–
CCc1ccc(-n2cccc2/C=C2/C(=N)N3C(=NC2=O)SN=C3S(C)(=O)=O)cc1	–	88.8	·	–	·	–
CC(C)NC(=O)N1CC2(C1)[C@@H](c1ccccc1)[C@H](CO)N2C(=O)C1CCC1	·	·	–	·	–	·
CC(C)C(=O)Nc1ccc2c(c1)C(=O)N(C)[C@H]1CC[C@H](CC(=O)Nc3ccccc3F)O[C@@H]1CO2	·	·	–	–	–	·
C=CCn1c(N)c(C(=O)NCC2CCCO2)c2nc3ccccc3nc21 (stereo unspecified)	–	98.7	·	–	·	–
COc1ccc(CNC(=O)C[C@@H]2C[C@H]3c4cc(NC(=O)CN(C)C)ccc4O[C@H]3[C@@H](CO)O2)cc1	·	·	–	–	–	·
C[C@@H]1CCCCO[C@@H](CN(C)S(=O)(=O)c2ccc(Cl)cc2)[C@H](C)CN([C@H](C)CO)C(=O)c2cc(NS(=O)(=O)c3ccc(F)cc3)ccc2O1	·	·	–	–	–	·
Cc1ccccc1-c1ccc([C@H]2[C@H](CO)N3C(=O)CN(C(=O)c4ccc(F)cc4)C[C@@H]23)cc1	·	·	–	·	–	·
Cn1c(=O)c(-c2ccccc2)nc2ccccc21	·	126	·	–	·	–
CCNC(=O)C[C@@H]1CC[C@@H]2[C@H](COc3ccc(NC(=O)Nc4ccccc4OC)cc3C(=O)N2C)O1	·	·	–	–	–	·
CCOc1ccc2[nH]c3c(NCCN(CC)CC)ncnc3c2c1	–	103.2	–	–	–	–
Cc1noc(C)c1S(=O)(=O)Nc1cccc2c1O[C@H](CN(C)C(=O)Nc1ccc3c(c1)OCO3)[C@H](C)CN([C@H](C)CO)C2=O	·	·	–	–	–	·
Cc1cc(C)c2c(c1)N[C@H](c1cccs1)[C@@H]1CCO[C@H]21	–	50.2	–	–	–	–

Bioassay records from PubChem BioAssay.
